Source: the supplement of paper PMC12669032

What was measured:
Assay in all cases: growth AUC relative to DMSO control (median of replicates) (fraction); higher = more growth (less inhibition), active = hit call of the paper
Settings in all cases: 20 µM; 24 h;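 active = AUC reduced over 20% with Padj below 0.05 in at least 2 of 3 replicates; inactive = otherwise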
[1] = test system: Akkermansia muciniphila
Outline: (§1)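 Gut bacterial monocultures were grown anaerobically at 37 °C in mGAM from a starting OD600 of 0.05 with 20 µM compound (1% DMSO), in round-bottom 96-well plates under pierced gas-permeable seals, and OD600 was read hourly for 24 h. With the minimum OD set to 0, area under the growth curve was normalised to the plate median of solvent-only wells, or to row and column medians on the industrial chemical plate. Each value is the median of three biological replicates grown on separate days.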

[2] = test system: Bacteroides caccae
Outline: as §1

[3] = test system: Bacteroides clarus
Outline: as §1

[4] = test system: Bacteroides dorei
Outline: as §1

[5] = test system: Bacteroides stercoris
Outline: as §1

[6] = test system: Bacteroides thetaiotaomicron
Outline: as §1

[7] = test system: Bacteroides uniformis
Outline: as §1

[8] = test system: Bifidobacterium longum subsp. longum
Outline: as §1

[9] = test system: Clostridium difficile
Outline: as §1

[10] = test system: Collinsella aerofaciens
Outline: as §1

[11] = test system: Coprococcus comes
Outline: as §1

[12] = test system: Escherichia coli ED1a
Outline: as §1

[13] = test system: Escherichia coli IAI1
Outline: as §1

[14] = test system: Eubacterium rectale
Outline: as §1

[15] = test system: Fusobacterium nucleatum subsp. animalis
Outline: as §1

[16] = test system: Lactobacillus gasseri
Outline: as §1

[17] = test system: Lactobacillus paracasei
Outline: as §1

[18] = test system: Odoribacter splanchnicus
Outline: as §1

[19] = test system: Parabacteroides distasonis
Outline: as §1

[20] = test system: Parabacteroides merdae
Outline: as §1

Measured: growth AUC

CC1=C(C(=O)Nc2ccccc2)SCCO1
inactive: [1] 0.979 | [2] 1.02 | [3] 1 | [4] 0.982 | [5] 1.21 | [6] 1.04 | [7] 0.993 | [8] 0.956 | [9] 1 | [10] 1.03 | [11] 0.998 | [12] 1 | [13] 1.04 | [14] 1.06 | [15] 1.09 | [16] 0.993 | [17] 1.04 | [18] 0.985 | [19] 1 | [20] 1.01

COc1nc(C)nc(NC(=O)NS(=O)(=O)c2ccccc2Cl)n1
inactive: [1] 0.942 | [2] 1 | [3] 0.959 | [4] 0.99 | [5] 0.929 | [6] 0.958 | [7] 1 | [8] 0.938 | [9] 1.02 | [10] 1.04 | [11] 0.971 | [12] 0.982 | [13] 0.988 | [14] 0.986 | [15] 1.02 | [16] 1.07 | [17] 1.01 | [18] 0.952 | [19] 1.01 | [20] 0.979

OC(c1ccc(Cl)cc1)(c1cncnc1)c1ccccc1Cl (stereo not given)
inactive: [1] 0.992 | [2] 0.89 | [3] 0.887 | [4] 0.893 | [5] 0.686 | [8] 0.921 | [9] 1.01 | [10] 0.984 | [11] 0.987 | [12] 0.991 | [13] 0.973 | [14] 1.14 | [15] 1.01 | [16] 0.922 | [17] 1.12 | [18] 0.611 | [19] 0.886
active: [6] 0.503 | [7] 0.632 | [20] 0.299

O=C(NC(=O)c1c(F)cccc1F)Nc1ccc(Oc2ccc(C(F)(F)F)cc2Cl)cc1F
inactive: [1] 1.02 | [2] 1.02 | [3] 0.984 | [4] 1.02 | [5] 1.02 | [6] 1 | [7] 0.996 | [8] 1.05 | [9] 1.02 | [10] 1.08 | [11] 1 | [12] 1.03 | [13] 1.03 | [14] 0.994 | [15] 0.951 | [16] 1.21 | [17] 0.974 | [18] 0.978 | [19] 0.988 | [20] 1

CCNc1nc(NC(C)(C)C)nc(SC)n1
inactive: [1] 1.02 | [2] 0.947 | [3] 0.94 | [4] 0.871 | [5] 1.07 | [6] 0.728 | [7] 0.905 | [8] 0.915 | [9] 0.967 | [10] 1 | [11] 0.969 | [12] 0.987 | [13] 0.986 | [14] 0.956 | [15] 1.06 | [16] 1.1 | [17] 1.08 | [18] 0.876 | [19] 0.936 | [20] 0.947

COP(=O)(OC)Oc1ccc(S(C)(=O)=O)c(C)c1
inactive: [1] 0.876 | [2] 0.971 | [3] 0.963 | [4] 0.987 | [5] 1.01 | [6] 1 | [7] 0.981 | [8] 0.956 | [9] 0.994 | [10] 1.01 | [11] 0.989 | [12] 1 | [13] 0.983 | [14] 0.795 | [15] 0.998 | [16] 1.07 | [17] 0.971 | [18] 1.02 | [19] 1.02 | [20] 0.995

CCCN(CCC)c1c([N+](=O)[O-])cc(S(N)(=O)=O)cc1[N+](=O)[O-]
inactive: [1] 0.998 | [2] 0.956 | [3] 0.896 | [4] 0.932 | [5] 0.809 | [6] 0.948 | [7] 0.89 | [8] 0.987 | [9] 0.975 | [10] 0.975 | [11] 0.973 | [12] 0.996 | [13] 0.973 | [14] 0.894 | [15] 0.9 | [16] 0.935 | [17] 0.942 | [18] 0.934 | [19] 0.971 | [20] 0.997

Nc1cccc(Cl)c1Cl
inactive: [1] 0.928 | [2] 1.04 | [3] 1 | [4] 0.999 | [5] 1.18 | [6] 0.999 | [7] 1.02 | [8] 0.921 | [9] 0.999 | [10] 1.06 | [11] 1.01 | [12] 1.04 | [13] 1.03 | [14] 0.947 | [15] 1.1 | [16] 1.05 | [17] 0.962 | [18] 0.991 | [19] 1.02 | [20] 0.998

CCOC(=O)CC(SP(=S)(OC)OC)C(=O)OCC (stereo not given)
inactive: [1] 1.13 | [2] 0.953 | [3] 1 | [4] 0.881 | [5] 0.982 | [6] 0.977 | [7] 0.965 | [8] 1.09 | [9] 0.845 | [10] 0.955 | [11] 0.984 | [12] 0.975 | [13] 1.02 | [14] 1.07 | [15] 0.977 | [16] 0.917 | [17] 1.13 | [18] 1.07 | [19] 0.959 | [20] 1.01

O=[N+]([O-])NC1=NCOCN1Cc1cnc(Cl)s1
inactive: [1] 1.23 | [2] 0.994 | [3] 1.04 | [4] 1.01 | [5] 1.19 | [6] 0.979 | [7] 0.964 | [8] 0.917 | [9] 0.999 | [10] 0.971 | [11] 0.971 | [12] 0.992 | [13] 0.997 | [14] 1.1 | [15] 1.15 | [16] 0.809 | [17] 0.988 | [18] 1.04 | [19] 1.01 | [20] 0.965

COP(=S)(OC)Oc1c(Cl)cc(C)cc1Cl
inactive: [1] 0.999 | [2] 0.966 | [3] 0.993 | [4] 0.964 | [5] 0.958 | [6] 1.01 | [7] 0.97 | [8] 0.98 | [9] 0.985 | [10] 0.975 | [11] 0.99 | [12] 0.983 | [13] 0.99 | [14] 1 | [15] 0.971 | [16] 0.925 | [17] 1.06 | [18] 0.97 | [19] 0.96 | [20] 0.998

Cc1nc(N(C)C=O)nc(OC(=O)N(C)C)c1C
inactive: [1] 1.01 | [2] 0.986 | [3] 0.998 | [4] 0.985 | [5] 0.955 | [6] 0.977 | [7] 0.971 | [8] 1 | [9] 0.963 | [10] 0.992 | [11] 0.995 | [12] 0.975 | [13] 0.954 | [14] 1.03 | [15] 1.06 | [16] 0.976 | [17] 0.985 | [18] 0.981 | [19] 1.04 | [20] 0.982

CNC(=O)CSP(=S)(OC)OC
inactive: [1] 1.19 | [2] 1 | [3] 0.994 | [4] 0.901 | [5] 0.954 | [6] 1.01 | [7] 1 | [8] 1.01 | [9] 0.978 | [10] 0.974 | [11] 1.01 | [12] 0.977 | [13] 0.959 | [14] 1.06 | [15] 0.957 | [16] 0.911 | [17] 0.962 | [18] 0.954 | [19] 0.9 | [20] 0.979

O=C1C=C(N(Cc2ccc(Cl)nc2)CC(F)F)CO1
inactive: [1] 0.98 | [2] 0.991 | [3] 0.991 | [4] 0.977 | [5] 1.25 | [6] 1.01 | [7] 0.997 | [8] 1.01 | [9] 0.978 | [10] 0.994 | [11] 1.02 | [12] 0.971 | [13] 0.994 | [14] 0.959 | [15] 1.05 | [16] 1 | [17] 0.869 | [18] 1.01 | [19] 0.999 | [20] 1.01

CCN(CC)c1c([N+](=O)[O-])cc(C(F)(F)F)c(N)c1[N+](=O)[O-]
inactive: [1] 0.987 | [2] 0.94 | [3] 0.977 | [4] 0.956 | [5] 1.09 | [6] 0.88 | [7] 0.972 | [8] 0.913 | [9] 1 | [10] 1 | [11] 0.982 | [12] 1.05 | [13] 1.02 | [14] 0.977 | [15] 1.06 | [16] 1.04 | [17] 1.06 | [18] 0.955 | [19] 0.897 | [20] 0.928

CCC(C)c1cc([N+](=O)[O-])cc([N+](=O)[O-])c1OC(=O)C=C(C)C (stereo not given)
active: [3] 0.74 | [5] 0.473 | [7] 0.479 | [18] 0.515 | [19] 0.418
inactive: [1] 1.15 | [2] 0.986 | [4] 0.801 | [6] 0.802 | [8] 0.879 | [9] 0.989 | [10] 0.956 | [11] 0.945 | [12] 0.968 | [13] 0.973 | [14] 0.978 | [15] 0.802 | [16] 0.762 | [17] 0.955 | [20] 0.902
